Our source for the outcome values is PubChem BioAssay AID485338 (The Scripps Research Institute Molecular Screening Center, 2010).

SMILES strings stand for the structures. Potency and affinity values are given separately. The source made the active and inactive calls.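 The calls were made as follows: active = mean inhibition of cell viability at 10 µM of at least 40% (some results past the limit were not filed as active); inactive = the rest.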

This assay can be described thus: cytotoxicity in DLD-1 colorectal cells, late-stage follow-up, cytotoxicity control for KLF5 inhibitor project, cell-based, luminescence, round 1 (AID 485338). The conditions noted are these: DLD-1 viability, CellTiter-Glo ATP luminescence; series mostly up to 20 µM.
For the compound `Cc1ccc2nc(NC(=O)CCCc3nc4ccccc4s3)sc2c1`, the compound was classed as inactive.

Turning to `COC(=O)c1ccc2nc(Nc3nc4ccc(F)cc4s3)sc2c1`, the call was inactive.

Regarding `CCOC(=O)c1sc(NC(=O)c2ccc3ncsc3c2)nc1C`, the compound was called inactive. On to `CCCc1ccc(-c2ccc(/C=C/C(=O)O)cc2)nc1`, for which the compound was called inactive.
